# Of roughly 7,900 targets only a part is listed; those with a hit were picked by preference. About 0.6% of all pairs of compound and target were hits. A number with no mark means an inactive call.
# Assays:
# Test in all cases: log2 fold change, soluble protein after heating vs DMSO (PISA); higher = thermal stabilisation; K562 cells, 10 uM, 30 min; active = over 0.2 and 3.5 SD of the protein, either way, in both replicates (recomputed)
# [1] = compound: COC1=CC=C(C=C1)CN2C=CC3=C2C=C(C=C3)C(=O)NO
# Outline: (§1)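 Thermal stability values are relative to control samples and come from duplicates. They are expressed as log2 fold changes. For measurement, K562 cells (2×10^6 cells/mL) received 10 μM compound for 30 min, and aliquots were heated for 3 min over 48°C-58°C, pooled, and extracted at 4°C in PBS with 0.5% NP-40. Soluble protein, the supernatant after 21,000xg for 90 min, was quantified by TMTpro 16plex LC-MS/MS with equalised channel sums.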
# filanesib = compound: CON(C)C(=O)N1N=C(c2cc(F)ccc2F)S[C@@]1(CCCN)c1ccccc1 [filanesib]
# Outline: as §1
# zotarolimus = compound: CO[C@H]1C[C@@H]2CC[C@@H](C)[C@@](O)(O2)C(=O)C(=O)N2CCCC[C@H]2C(=O)O[C@H]([C@H](C)C[C@@H]2CC[C@H](n3cnnn3)[C@H](OC)C2)CC(=O)[C@H](C)/C=C(\C)[C@@H](O)[C@@H](OC)C(=O)[C@H](C)C[C@H](C)/C=C/C=C/C=C/1C [zotarolimus]
# Outline: as §1
# idasanutlin = compound: COc1cc(C(=O)O)ccc1NC(=O)[C@@H]1N[C@@H](CC(C)(C)C)[C@](C#N)(c2ccc(Cl)cc2F)[C@H]1c1cccc(Cl)c1F [idasanutlin]
# Outline: as §1
# alisertib = compound: COc1cc(Nc2ncc3c(n2)-c2ccc(Cl)cc2C(c2c(F)cccc2OC)=NC3)ccc1C(=O)O [alisertib]
# Outline: as §1
# [2] = compound: COc1cc2nc(-c3cc(F)ccc3O)nc(N[C@@H]3CNC[C@H]3C(C)(C)O)c2cc1OC
# Outline: as §1
# gefitinib = compound: COc1cc2ncnc(Nc3ccc(F)c(Cl)c3)c2cc1OCCCN1CCOCC1 [gefitinib]
# Outline: as §1
# [3] = compound: COc1cccc2cc(-c3nc([C@H]4CC[C@H](C(=O)O)CC4)n4ncnc(N)c34)[nH]c12
# Outline: as §1
# lapatinib = compound: CS(=O)(=O)CCNCc1ccc(-c2ccc3ncnc(Nc4ccc(OCc5cccc(F)c5)c(Cl)c4)c3c2)o1 [lapatinib]
# Outline: as §1
# pictilisib = compound: CS(=O)(=O)N1CCN(Cc2cc3nc(-c4cccc5[nH]ncc45)nc(N4CCOCC4)c3s2)CC1 [pictilisib]
# Outline: as §1
# [4] = compound: CS(=O)(=O)c1ccc(-c2cnc(N)c(C(=O)Nc3ccccc3)n2)cc1
# Outline: as §1
# crizotinib = compound: C[C@@H](Oc1cc(-c2cnn(C3CCNCC3)c2)cnc1N)c1c(Cl)ccc(F)c1Cl [crizotinib]
# Outline: as §1
# [5] = compound: C[C@@H]1COCCN1C2=NC(=NC(=C2)C3(CC3)S(=O)(=O)C)C4=C5C=CNC5=CC=C4
# Outline: as §1
# [6] = compound: C[C@H](C1=CC=C(C=C1)C(=O)NC2=C3C=CNC3=NC=C2)N
# Outline: as §1
# duvelisib = compound: C[C@H](Nc1ncnc2nc[nH]c12)c1cc2cccc(Cl)c2c(=O)n1-c1ccccc1 [duvelisib]
# Outline: as §1
# gandotinib = compound: Cc1cc(Nc2cc(CN3CCOCC3)c3nc(C)c(Cc4ccc(Cl)cc4F)n3n2)n[nH]1 [gandotinib]
# Outline: as §1
# tozasertib = compound: Cc1cc(Nc2cc(N3CCN(C)CC3)nc(Sc3ccc(NC(=O)C4CC4)cc3)n2)n[nH]1 [tozasertib]
# Outline: as §1
# [7] = compound: Cc1cc(SCc2sc(-c3ccc(C(F)(F)F)cc3)nc2C)ccc1OCC(=O)O
# Outline: as §1
# doramapimod = compound: Cc1ccc(-n2nc(C(C)(C)C)cc2NC(=O)Nc2ccc(OCCN3CCOCC3)c3ccccc23)cc1 [doramapimod]
# Outline: as §1
# ispinesib = compound: Cc1ccc(C(=O)N(CCCN)[C@@H](c2nc3cc(Cl)ccc3c(=O)n2Cc2ccccc2)C(C)C)cc1 [ispinesib]
# Outline: as §1
# UniProt P08047, sequence (P08047 whole entry, looked up): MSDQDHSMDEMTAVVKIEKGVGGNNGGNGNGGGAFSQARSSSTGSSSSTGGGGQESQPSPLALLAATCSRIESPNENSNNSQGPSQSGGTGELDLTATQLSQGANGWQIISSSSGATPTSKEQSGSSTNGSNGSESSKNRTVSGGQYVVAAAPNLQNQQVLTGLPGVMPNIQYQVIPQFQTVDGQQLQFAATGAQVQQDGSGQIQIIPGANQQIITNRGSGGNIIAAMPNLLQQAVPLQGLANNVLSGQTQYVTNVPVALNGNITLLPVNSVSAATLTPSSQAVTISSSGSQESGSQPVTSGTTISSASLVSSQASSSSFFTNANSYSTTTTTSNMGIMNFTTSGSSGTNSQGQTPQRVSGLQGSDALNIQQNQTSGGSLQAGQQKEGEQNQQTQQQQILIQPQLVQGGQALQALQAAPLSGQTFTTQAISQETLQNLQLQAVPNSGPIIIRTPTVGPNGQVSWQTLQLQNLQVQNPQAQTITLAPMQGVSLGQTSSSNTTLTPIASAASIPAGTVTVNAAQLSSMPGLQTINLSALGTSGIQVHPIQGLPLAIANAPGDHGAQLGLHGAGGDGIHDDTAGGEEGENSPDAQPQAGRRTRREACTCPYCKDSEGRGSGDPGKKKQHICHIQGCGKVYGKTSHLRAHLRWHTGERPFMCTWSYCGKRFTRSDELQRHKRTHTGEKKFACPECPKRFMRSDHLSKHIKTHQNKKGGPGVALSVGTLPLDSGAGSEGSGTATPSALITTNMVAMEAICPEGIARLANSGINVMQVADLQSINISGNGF
# UniProt Q8WUH2, sequence (Q8WUH2 whole entry, looked up): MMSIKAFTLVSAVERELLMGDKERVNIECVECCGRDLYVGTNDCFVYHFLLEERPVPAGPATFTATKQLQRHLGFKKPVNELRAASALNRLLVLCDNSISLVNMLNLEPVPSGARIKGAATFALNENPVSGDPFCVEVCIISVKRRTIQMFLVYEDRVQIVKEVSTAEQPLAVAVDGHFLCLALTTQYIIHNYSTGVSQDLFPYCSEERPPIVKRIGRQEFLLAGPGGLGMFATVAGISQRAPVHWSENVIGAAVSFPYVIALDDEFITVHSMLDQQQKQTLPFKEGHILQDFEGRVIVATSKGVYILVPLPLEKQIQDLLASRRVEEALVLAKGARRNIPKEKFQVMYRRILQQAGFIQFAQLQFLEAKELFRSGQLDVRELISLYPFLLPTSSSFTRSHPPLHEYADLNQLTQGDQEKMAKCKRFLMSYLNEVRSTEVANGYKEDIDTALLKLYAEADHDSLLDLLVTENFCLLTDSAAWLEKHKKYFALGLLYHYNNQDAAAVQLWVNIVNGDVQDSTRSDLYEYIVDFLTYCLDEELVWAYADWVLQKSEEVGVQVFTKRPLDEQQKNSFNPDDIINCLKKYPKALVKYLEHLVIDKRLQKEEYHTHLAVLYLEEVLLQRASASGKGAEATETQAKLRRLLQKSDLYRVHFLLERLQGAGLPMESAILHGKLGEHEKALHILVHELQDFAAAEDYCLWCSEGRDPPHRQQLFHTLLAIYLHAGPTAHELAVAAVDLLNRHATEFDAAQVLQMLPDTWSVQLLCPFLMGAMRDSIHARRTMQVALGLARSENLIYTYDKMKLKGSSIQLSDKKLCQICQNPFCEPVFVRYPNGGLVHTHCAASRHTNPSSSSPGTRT
# UniProt P05455, sequence (P05455 whole entry, looked up): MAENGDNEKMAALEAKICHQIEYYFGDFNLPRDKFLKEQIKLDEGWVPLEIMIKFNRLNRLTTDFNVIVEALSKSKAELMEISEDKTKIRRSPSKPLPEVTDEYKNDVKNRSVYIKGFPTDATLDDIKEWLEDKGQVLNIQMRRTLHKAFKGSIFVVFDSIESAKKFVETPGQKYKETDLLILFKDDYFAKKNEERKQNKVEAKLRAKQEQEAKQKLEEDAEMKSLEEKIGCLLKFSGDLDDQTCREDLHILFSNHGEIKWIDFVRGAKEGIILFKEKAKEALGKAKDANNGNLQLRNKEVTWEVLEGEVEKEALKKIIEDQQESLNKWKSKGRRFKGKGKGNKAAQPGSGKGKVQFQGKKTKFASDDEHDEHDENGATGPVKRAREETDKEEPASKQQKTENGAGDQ
# UniProt Q13395, sequence (Q13395 whole entry, looked up): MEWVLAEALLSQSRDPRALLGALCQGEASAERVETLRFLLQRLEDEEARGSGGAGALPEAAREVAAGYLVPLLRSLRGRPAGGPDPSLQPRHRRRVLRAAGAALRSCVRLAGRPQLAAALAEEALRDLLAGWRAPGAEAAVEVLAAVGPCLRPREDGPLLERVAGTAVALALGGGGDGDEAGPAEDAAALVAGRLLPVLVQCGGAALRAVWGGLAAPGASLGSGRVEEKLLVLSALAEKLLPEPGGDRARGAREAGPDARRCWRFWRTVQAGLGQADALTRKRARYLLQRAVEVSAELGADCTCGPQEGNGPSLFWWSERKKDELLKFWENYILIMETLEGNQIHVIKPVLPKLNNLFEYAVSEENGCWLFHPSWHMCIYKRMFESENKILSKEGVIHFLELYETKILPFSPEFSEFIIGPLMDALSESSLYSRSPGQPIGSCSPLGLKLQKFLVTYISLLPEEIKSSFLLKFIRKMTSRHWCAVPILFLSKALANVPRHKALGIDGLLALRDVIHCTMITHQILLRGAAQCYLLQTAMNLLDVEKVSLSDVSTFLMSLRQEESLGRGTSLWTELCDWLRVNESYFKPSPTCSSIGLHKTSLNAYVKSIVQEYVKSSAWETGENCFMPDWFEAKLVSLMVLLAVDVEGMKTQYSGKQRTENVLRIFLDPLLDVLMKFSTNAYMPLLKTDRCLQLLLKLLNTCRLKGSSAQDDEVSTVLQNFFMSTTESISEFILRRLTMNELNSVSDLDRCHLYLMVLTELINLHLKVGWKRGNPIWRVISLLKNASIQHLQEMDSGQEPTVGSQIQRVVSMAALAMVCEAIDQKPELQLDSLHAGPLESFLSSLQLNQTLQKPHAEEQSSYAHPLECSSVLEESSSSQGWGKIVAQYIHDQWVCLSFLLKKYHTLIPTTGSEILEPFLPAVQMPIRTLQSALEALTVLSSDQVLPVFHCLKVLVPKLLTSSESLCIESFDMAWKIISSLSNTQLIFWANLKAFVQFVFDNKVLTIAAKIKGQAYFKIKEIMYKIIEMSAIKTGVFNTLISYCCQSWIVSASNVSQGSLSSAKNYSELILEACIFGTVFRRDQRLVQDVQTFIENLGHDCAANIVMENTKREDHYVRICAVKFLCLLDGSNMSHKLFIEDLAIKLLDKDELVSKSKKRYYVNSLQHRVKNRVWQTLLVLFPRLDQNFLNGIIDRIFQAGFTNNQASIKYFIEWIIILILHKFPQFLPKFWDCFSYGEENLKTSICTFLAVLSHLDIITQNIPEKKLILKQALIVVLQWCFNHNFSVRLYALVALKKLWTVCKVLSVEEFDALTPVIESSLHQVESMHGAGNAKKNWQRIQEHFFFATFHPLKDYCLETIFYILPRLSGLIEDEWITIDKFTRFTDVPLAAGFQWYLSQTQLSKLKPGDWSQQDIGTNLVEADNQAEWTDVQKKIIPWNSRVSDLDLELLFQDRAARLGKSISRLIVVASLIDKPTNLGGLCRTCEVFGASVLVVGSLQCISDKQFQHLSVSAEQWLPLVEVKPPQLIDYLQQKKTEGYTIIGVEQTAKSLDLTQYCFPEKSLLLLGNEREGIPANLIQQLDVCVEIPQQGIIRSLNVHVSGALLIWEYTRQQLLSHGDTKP
# UniProt O60264, sequence (O60264 whole entry, looked up): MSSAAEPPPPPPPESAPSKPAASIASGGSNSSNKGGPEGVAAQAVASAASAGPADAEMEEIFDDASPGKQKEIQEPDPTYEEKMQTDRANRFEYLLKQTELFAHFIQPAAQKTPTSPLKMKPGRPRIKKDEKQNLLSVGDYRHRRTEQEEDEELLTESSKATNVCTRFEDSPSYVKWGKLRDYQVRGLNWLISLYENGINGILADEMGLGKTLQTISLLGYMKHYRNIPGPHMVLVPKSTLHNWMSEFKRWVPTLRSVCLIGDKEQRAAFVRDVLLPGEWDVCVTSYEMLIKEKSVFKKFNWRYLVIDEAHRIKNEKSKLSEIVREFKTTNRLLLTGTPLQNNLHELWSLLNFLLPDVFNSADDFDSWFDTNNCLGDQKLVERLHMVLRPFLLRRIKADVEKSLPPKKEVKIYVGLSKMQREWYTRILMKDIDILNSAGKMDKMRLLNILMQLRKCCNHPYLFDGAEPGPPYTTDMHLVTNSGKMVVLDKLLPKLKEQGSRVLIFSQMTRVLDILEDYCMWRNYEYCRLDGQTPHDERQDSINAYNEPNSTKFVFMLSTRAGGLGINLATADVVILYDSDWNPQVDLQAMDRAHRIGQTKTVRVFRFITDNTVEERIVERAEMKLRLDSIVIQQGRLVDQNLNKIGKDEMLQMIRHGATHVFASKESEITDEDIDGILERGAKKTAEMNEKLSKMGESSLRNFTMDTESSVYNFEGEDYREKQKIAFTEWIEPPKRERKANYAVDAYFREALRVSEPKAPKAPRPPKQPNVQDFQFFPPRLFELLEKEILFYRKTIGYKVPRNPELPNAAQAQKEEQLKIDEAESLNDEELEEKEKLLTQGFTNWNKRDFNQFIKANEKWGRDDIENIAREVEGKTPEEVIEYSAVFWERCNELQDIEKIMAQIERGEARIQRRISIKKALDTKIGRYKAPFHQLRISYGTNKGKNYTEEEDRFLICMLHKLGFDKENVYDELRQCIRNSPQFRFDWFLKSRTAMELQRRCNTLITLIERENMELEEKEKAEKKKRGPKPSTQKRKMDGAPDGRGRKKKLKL
# UniProt O95772, sequence (O95772 whole entry, looked up): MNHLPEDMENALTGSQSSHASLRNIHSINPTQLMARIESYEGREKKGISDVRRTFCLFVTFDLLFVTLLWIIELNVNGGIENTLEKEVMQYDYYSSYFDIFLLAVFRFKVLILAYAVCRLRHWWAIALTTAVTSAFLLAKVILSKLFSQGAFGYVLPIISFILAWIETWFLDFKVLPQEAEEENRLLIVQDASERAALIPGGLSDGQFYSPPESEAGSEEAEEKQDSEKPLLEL
Target,log2 fold change [1],log2 fold change (filanesib),log2 fold change (zotarolimus),log2 fold change (idasanutlin),log2 fold change (alisertib),log2 fold change [2],log2 fold change (gefitinib),log2 fold change [3],log2 fold change (lapatinib),log2 fold change (pictilisib),log2 fold change [4],log2 fold change (crizotinib),log2 fold change [5],log2 fold change [6],log2 fold change (duvelisib),log2 fold change (gandotinib),log2 fold change (tozasertib),log2 fold change [7],log2 fold change (doramapimod),log2 fold change (ispinesib)
SPTBN4 (UniProt Q9H254),-0.036,-0.068,0.014,-0.237,-0.116,-0.202,-0.047,0.158,0.041,0.175,0.026,0.09,-0.024,0.098,0.007,-0.03,-0.039,-0.003,-0.03,0.06
SMARCA5 (UniProt O60264),0.047,0.047,0.043,0.059,-0.064,-0.049,0.073,-0.144,-0.017,0.004,-0.004,-0.073,0.273,0.161,0.025,-0.045,0.154,0.127,-0.052,-0.012
TGFBRAP1 (UniProt Q8WUH2),0.092,-0.006,-0.031,-0.137,0.046,0.092,0.047,-0.103,-0.098,-0.136,-0.081,-0.367,0.051,0.067,-0.088,-0.142,0.051,0.087,0,-0.221
SMCHD1 (UniProt A6NHR9),0.043,0.008,0.123,0.062,-0.005,-0.179,-0.078,-0.096,0.002,0.035,-0.019,-0.065,-0.041,-0.104,0,0.064,0.007,0.104,0.059,-0.149
SSX2 (UniProt Q16385),0.083,0.009,-0.014,-0.021,0.035,0.025,0.032,0.004,-0.011,0.064,-0.024,0.062,0.05,0.053,0.036,-0.003,0.031,-0.009,-0.043,-0.029
SORT1 (UniProt Q99523),0.058,-0.066,0.002,0.008,-0.016,-0.032,0.028,0.056,0.022,0.003,0.007,-0.742 (active),-0.019,-0.051,0.023,-0.069,-0.001,-0.066,-0.042,-0.032
TBC1D24 (UniProt Q9ULP9),0.032,-0.145,0.006,-0.127,-0.102,-0.028,0.007,0.05,0.032,-0.082,0.018,-0.235,0.08,-0.014,0.04,-0.361,-0.119,0.073,0.061,-0.218
STRN (UniProt O43815),-0.002,-0.002,0.052,-0.018,-0.083,-0.003,0.02,0.017,0.015,0.006,0.016,0.068,-0.004,-0.125,0.046,-0.048,0.048,0.076,-0.018,0.198
SSR3 isoform 2 (UniProt Q9UNL2),-0.236,-0.107,0.087,0.066,-0.015,-0.013,0.003,0.08,0.006,-0.096,0.021,-0.043,0.05,-0.458 (active),0.012,0.281,0.003,-0.038,0.034,0.021
STARD3NL (UniProt O95772),-0.005,-0.082,-0.054,-0.19,-0.056,0.095,0.048,0.075,-0.048,0.024,-0.011,-0.448 (active),0.055,-0.067,0.111,-0.14,0.03,-0.058,0.063,-0.256
SUOX (UniProt P51687),-0.321,-0.014,0.02,0.013,-0.014,0.088,0.007,0.022,-0.088,0.158,0.016,0.076,0.098,0.001,-0.026,0.063,0.003,-0.075,-0.338,-0.034
SP1 (UniProt P08047),-0.064,0.022,-0.033,-0.002,-0.025,-0.007,-0.043,0.005,-0.004,0.142,0.031,-0.038,-0.044,0.042,0.008,0.083,0.037,0.023,0.036,-0.113
TARBP1 (UniProt Q13395),-0.036,-0.077,0.105,-0.027,0.096,0.049,-0.026,-0.019,-0.015,-0.078,0.076,0.016,0.028,-0.074,-0.046,-0.075,-0.018,0.038,-0.004,0.026
SSB (UniProt P05455),-0.036,0.049,-0.063,0,-0.046,-0.132,-0.016,-0.101,-0.031,-0.042,-0.159,0.022,-0.085,-0.05,-0.033,-0.103,0.048,0.003,0.013,-0.02
SYMPK (UniProt Q92797),0.069,-0.102,0.07,-0.127,0.047,0.036,0.107,0.025,-0.045,0.155,-0.031,-0.189,0.046,-0.026,0.077,-0.155,0.054,0.235,-0.09,-0.023
THADA (UniProt Q6YHU6),0.019,-0.18,-0.008,-0.081,-0.022,-0.03,-0.031,0.014,0.012,-0.014,0.01,-0.168,0.05,0.018,0.046,-0.239 (active),-0.052,0.083,0.001,-0.133

# — the supplement of paper PMC10849652
